# Reference: PubChem BioAssay (NCI)
# Values joined by “and” are separate entries in the source; they are usually repeats but may differ in a detail not shown here. Identical values can stand only once. This is part of a sample that, as a whole, favours compounds with a hit. Of some 83,000 tested, about 20% had one in any assay.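 Compound tested at a single concentration for 48 hours in 96-well plates; a percent growth value below 10 was scored as active.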 Active and inactive are the calls of the source.
# System: MDA-MB-468 breast
# Test: NCI-60 one-dose screen, 48 h (100 = growth as untreated, 0 = no growth, -100 = all killed)
# Conditions: 10 µM unless noted
row,SMILES,growth
1,CN1CCN(S(=O)(=O)O[C@@H]2C(=O)N(c3cc4c5ccccc5ccc4c4ccccc34)[C@H]2c2ccc(F)cn2)CC1,90.8% (inactive)
2,CN(C)CC(O)c1ccc2cc(Br)c3ccccc3c2c1 (stereo not given),-0.132% (active)
3,COc1cc(-c2nc3occn3c2-c2ccnc(NCCCNS(=O)(=O)c3ccc(O)cc3)n2)ccc1F,91.4% (inactive)
4,CCN(CC)c1ccc(/C=C/C2=[N+](C)c3ccccc3C2(C)C)cc1,20.4% (inactive)
5,CC(NC(=O)c1ccccc1)C(=O)Nc1ccccc1 (stereo not given),109% (inactive)
6,CC1(C)[C@@H](O)CC[C@]2(C)[C@H]3CC[C@@H]4[C@H]5[C@H](C(=O)/C=C\c6ccc([N+](=O)[O-])cc6)CC[C@]5(O)CC[C@@]4(C)[C@]3(C)CC[C@@H]12,36.2% (inactive)
7,Cc1nc(/N=C(\N)NC(=O)Nc2cccc([N+](=O)[O-])c2)sc1C,11.6% (inactive)
8,COc1cc(C)cc2oc3oc(=N)c(C(=O)c4ccccc4)cc3c(=O)c12,108% (inactive)
9,Nc1ncncc1-c1ccc(F)cc1,105% (inactive)
10,CCCCN1CCCCn2c1nc1c2c(=O)n(C)c(=O)n1C,102% (inactive)
11,CCc1c2c(nc3ccc(OCc4ccc(B(O)O)cc4)cc13)-c1cc3c(c(=O)n1C2)COC(=O)[C@]3(O)CC,-48.4% (active)
12,Oc1ccc(CSc2nnc(-c3ccc(Oc4ccccc4)cc3)o2)c2cccnc12,30.7% (inactive)
13,Cn1cc(C=O)c2ccccc21,100% (inactive)
14,O=C(CCCCCCC(=O)Nc1ccccc1)NO,12.1% (inactive)
15,CC(C)(C#N)c1cc(F)cc(C(=O)Nc2cc(Nc3ncccc3-c3ncnc4nc[nH]c34)ccc2F)c1,107% (inactive)
16,Cc1ccc(/C=C/C(=O)Nc2ncc(Cc3ccc(F)cc3)s2)o1,34% (inactive)
17,O=C(CCl)c1ccc2c(c1)Nc1ccccc1S2,75.7% (inactive) and 64.9% (inactive)
18,CCN(CC)CCOc1ccccc1-n1c(C)ccc1-c1ccccc1,85.1% (inactive)
19,O=S(=O)(O)c1cnccn1,105% (inactive)
20,O=C(Nc1ccccc1)Nc1ccccc1CNc1nc(Nc2ccc(OCCN3CCCC3)cc2)ncc1Cl,17.7% (inactive)

row,SMILES,growth
1,O=C(Nc1ccc(F)cc1)Nc1ccccc1CNc1nc(Nc2ccc(OCCN3CCCC3)cc2)ncc1Cl,-44.1% (active)
2,OCc1cnccc1NCCCOc1ccccc1,94.4% (inactive)
3,C#C[C@@]1(O)[C@@H](CO)O[C@@H](n2cc(F)c3c(N)ncnc32)[C@@H]1O,-46.2% (active)
4,CCCCCCCN(CCCCCCC)C(=N)c1ccnc2ccccc12,-83.5% (active)
5,c1coc(CNc2c3ccccc3nc3ccccc23)c1,29.4% (inactive)
6,Cn1cc(-c2csc(-c3cn(CCOC(N)=O)c4ccccc34)n2)c2cccnc21,16.2% (inactive)
7,CCN1CCC(CCOC)(CN2c3ccccc3Sc3ccc(Cl)cc32)C1 (stereo not given),16.9% (inactive)
8,COc1ccc(Nc2[nH]n3c(=O)cc(C)nc3c2C(N)=O)c(OC)c1,97.3% (inactive)
9,O=c1cc(N2CCOCC2)oc2c(-c3ccc4c(c3)OCCO4)csc12,-4.24% (active)
10,Cc1ccc([C@@H]2C[C@H](O)Cc3ccccc3N2)s1,124% (inactive)
11,CCOC1(OCC)OC(c2ccccc2)=C(C#N)C(/C=C\c2ccccc2)C1(OCC)OCC (stereo not given),56.7% (inactive)
12,CNc1ccc(Nc2ccc(S(=O)(=O)O)cc2)c2c1C(=O)c1ccccc1C2=O,98.6% (inactive)
13,C=C(C)[C@@H]1CC[C@]2(COS(C)(=O)=O)CC[C@]3(C)[C@H](CC[C@@H]4[C@@]5(C)CCCNC(C)(C)[C@@H]5CC[C@]43C)[C@@H]12,49.9% (inactive)
14,COc1ccc(CN2c3ccccc3Oc3ccccc32)cc1O,6.51% (active)
15,O=C(Nc1cccc2[nH]c(C(F)(F)F)nc12)c1ccc(F)cc1,65.6% (inactive)
16,c1cnc2nc3c(cc2c1)oc1ccccc13,81% (inactive)
17,C=Cc1cc[n+](CCCCCCCCCCCC)cc1,102% (inactive)
18,CCCCCCCCCCCCCCCCCC(=O)[O][Sn]([CH2]CCC)([CH2]CCC)[CH2]CCC,-96.2% (active)
19,COc1ccc(-c2[nH]c3ccc(OC)cc3c2C=C(C#N)C#N)cc1,-13.7% (active)
20,CNS(=O)(=O)Oc1ccc(-c2ccc3occc3c2)cc1,91.7% (inactive)
